Compound activity: PubChem BioAssay, several laboratories
CYP2C9 activ = CYP2C9 (human) activation | P11712 | recombinant CYP2C9, luciferin-H conversion, luminescence; hits give high values; factor 1 = untreated enzyme, 0 = blocked | activation factor at 5 µM | actives 1.4% (n = 96,000);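 active = activation factor of 2 or more for CYP2C9 at a 5 µM dose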;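 also: 0 = sulfaphenazole-blocked wells and 1 = vehicle-only wells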
Target sequence (P11712 whole entry, looked up): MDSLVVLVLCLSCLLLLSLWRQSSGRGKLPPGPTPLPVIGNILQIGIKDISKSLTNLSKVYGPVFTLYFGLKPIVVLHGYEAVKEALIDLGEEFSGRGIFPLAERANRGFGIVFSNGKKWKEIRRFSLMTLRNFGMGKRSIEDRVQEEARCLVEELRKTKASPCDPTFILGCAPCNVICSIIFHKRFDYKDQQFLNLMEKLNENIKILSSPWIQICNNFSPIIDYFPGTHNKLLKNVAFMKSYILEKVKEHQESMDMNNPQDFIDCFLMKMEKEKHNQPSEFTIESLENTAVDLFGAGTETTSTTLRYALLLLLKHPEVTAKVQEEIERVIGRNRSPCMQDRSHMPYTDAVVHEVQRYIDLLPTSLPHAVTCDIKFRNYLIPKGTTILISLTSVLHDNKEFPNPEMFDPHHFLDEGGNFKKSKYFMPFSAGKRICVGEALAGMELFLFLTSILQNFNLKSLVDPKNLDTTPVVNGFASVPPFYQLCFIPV
Measles CPE = protection of cells from measles virus; Measles virus-infected cells, CPE protection, absorbance; protection (pct of control), % at 4 µM; actives 1.5% (n = 140,000); in the data active = protection mostly above about 24%, no sharp cut-off; inactive = mostly below about 26%
CYP2C19 inh = blocks human cytochrome P450 2C19. P33261. CYP2C19 Supersomes, luciferin-H EGE luminescence, 30 min. inhibition, % at 5 µM. actives 21% (n = 96,000);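 active = CYP2C19 inhibition above a set limit at 5 µM in the primary screen, cut at about 50% in these data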;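 also: plate controls were negative control wells for no effect and 2.5 mM tranylcypromine positive control for full effect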
CYP2C19 act = cytochrome P450 2C19 (human) activation | recombinant CYP2C19, luciferin-H EGE luminescence; hits give high values; 0 = fully inhibited enzyme, 1 = untreated enzyme | activation factor at 5 µM | 96,000 tested, under 10 active;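 active = activation factor of at least 2 at 5 µM in the primary screen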;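 also: 0 = wells with 2.5 mM tranylcypromine and 1 = vehicle-only wells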
CYP2C9 inh = inhibitors of human CYP2C9 | P11712 | CYP2C9 Supersomes, luciferin-H conversion, luminescence | inhibition, % at 5 µM | actives 20% (n = 96,000);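 active = blocking of liver enzyme CYP2C9 beyond about 50% at 5 µM, limit read from the data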
The depositor's hits bear a star. In the library only some 22% were active in any assay of this set; here they are far more common.

How did O=C(C1COc2ccccc2O1)N1CCc2ccccc21 (centres undefined) do in these assays?
CYP2C9 activ: 0.7; Measles CPE: 11; CYP2C19 inh: 92*; CYP2C19 act: 0.1; CYP2C9 inh: 34

What do the screens show for `CC(C)C(NS(=O)(=O)c1ccc(Br)s1)C(=O)O` (centres undefined)?
CYP2C9 activ: 1.1; Measles CPE: 44; CYP2C19 inh: -6; CYP2C19 act: 1.1; CYP2C9 inh: -10

How did O=C(NCCc1ccccn1)C(F)(F)C(F)(F)C(F)(F)C(F)(F)C(F)(F)C(F)(F)C(F)(F)C(F)F do in these assays?
Measles CPE: 21

What do the screens show for `COC(=O)c1ccc(NC(=O)CSCc2ccc(C)cc2)cc1`?
CYP2C9 activ: 0.1; Measles CPE: 11; CYP2C19 inh: 75*; CYP2C19 act: 0.2; CYP2C9 inh: 90*

How did CCN(CC)c1ccc(C2NCC(c3ccc([N+](=O)[O-])cc3)O2)cc1 (centres undefined) do in these assays?
Measles CPE: 3

Results for CC(C)CCN(C(=O)CNC(=O)c1ccco1)C(C(=O)NC1CCCCC1)c1ccco1 (centres undefined) ?
CYP2C9 activ: 0.5; Measles CPE: 13; CYP2C19 inh: 70*; CYP2C19 act: 0.3; CYP2C9 inh: 51*

How did CS(=O)(=O)N(CC(=O)N1CCc2ccccc2C1)c1ccc2c(c1)OCO2 do in these assays?
CYP2C9 activ: 0.8; Measles CPE: 15; CYP2C19 inh: 88*; CYP2C19 act: 0.1; CYP2C9 inh: 24

Results for O=C(CSc1nnc(COc2ccc3c(c2)CCCC3)o1)Nc1ccc(F)cc1 ?
CYP2C9 activ: 1.3; Measles CPE: 5; CYP2C19 inh: 19; CYP2C19 act: 0.8; CYP2C9 inh: -26

What do the screens show for `COc1cc(OC)c(C2CC(=O)N3CN(C)CSC3=C2C#N)cc1OC` (centres undefined)?
CYP2C9 activ: 0.6; Measles CPE: 3; CYP2C19 inh: -2; CYP2C19 act: 1; CYP2C9 inh: 38

What do the screens show for `CC1C(=O)CCCCCCCCCC2C1(N1CCOCC1)CS2(=O)=O` (centres undefined)?
Measles CPE: 11

What do the screens show for `O=C(O)c1ccc(CSc2nnnn2C2CCCCC2)cc1`?
CYP2C9 activ: 1; Measles CPE: 30*; CYP2C19 inh: -3; CYP2C19 act: 1; CYP2C9 inh: -4

What do the screens show for `COc1cccc(CNC(=O)c2c[nH]n3c(=O)c(Cl)c(C)nc23)c1`?
Measles CPE: 12

How did Clc1ccc(-n2nnnc2CN2CCOCC2)cc1 do in these assays?
CYP2C9 activ: 0.8; Measles CPE: 14; CYP2C19 inh: 16; CYP2C19 act: 0.8; CYP2C9 inh: 22

What do the screens show for `Cc1noc(C)c1C(=O)NCCC1=CCCCC1`?
CYP2C9 activ: 0.7; Measles CPE: 9; CYP2C19 inh: 46; CYP2C19 act: 0.5; CYP2C9 inh: 31

What do the screens show for `N#Cc1c(NC(=S)NC(=O)Cc2cccs2)sc2c1CCCCC2`?
CYP2C9 activ: 0.1; Measles CPE: 2; CYP2C19 inh: 28; CYP2C19 act: 0.7; CYP2C9 inh: 89*

What do the screens show for `C=CCn1c(Cc2nc3ccccc3[nH]2)n[nH]c1=S`?
CYP2C9 activ: 0.9; Measles CPE: 14; CYP2C19 inh: 76*; CYP2C19 act: 0.2; CYP2C9 inh: 6

What do the screens show for `CCC(C(=O)Nc1ccccc1OC)n1c(C(=O)OC)cc2ccsc21` (centres undefined)?
CYP2C9 activ: 0; Measles CPE: 13; CYP2C19 inh: 98*; CYP2C19 act: 0; CYP2C9 inh: 96*

Results for O=C1c2ccc(Oc3ccc4c(c3)C(=O)N(CCCCO)C4=O)cc2C(=O)N1CCCCO ?
CYP2C9 activ: 0.1; Measles CPE: 12; CYP2C19 inh: 84*; CYP2C19 act: 0.2; CYP2C9 inh: 86*

What do the screens show for `Cn1nnnc1SCC(=O)Nc1ccccc1N1CCOCC1`?
CYP2C9 activ: 0.9; Measles CPE: 11; CYP2C19 inh: 24; CYP2C19 act: 0.8; CYP2C9 inh: 9

What do the screens show for `COc1ccccc1-c1nnc2sc(COc3ccc(Cl)cc3)nn12`?
CYP2C9 activ: 0.1; Measles CPE: 5; CYP2C19 inh: 81*; CYP2C19 act: 0.2; CYP2C9 inh: 88*

Results for O=C(c1cccs1)N1CCN(Cc2cccnc2)CC1 ?
CYP2C9 activ: 0.6; Measles CPE: 7; CYP2C19 inh: 83*; CYP2C19 act: 0.2; CYP2C9 inh: 37

How did O=C(CSc1nc2ccc(Cl)cc2[nH]1)c1ccc2c(c1)OCO2 do in these assays?
CYP2C9 activ: 0.3; CYP2C19 inh: 26; CYP2C19 act: 0.7; CYP2C9 inh: 66*

How did COC(=O)C1=C(C)NC(C)=C(C(=O)OC)C1C(=O)OCCN1C(=O)c2ccccc2C1=O do in these assays?
CYP2C9 activ: 0.3; Measles CPE: 8; CYP2C19 inh: 80*; CYP2C19 act: 0.2; CYP2C9 inh: 71*

How did COCCN1Cc2cccc(C(=O)Nc3cc(C)cc(C)c3)c2C1=O do in these assays?
CYP2C9 activ: 0.6; Measles CPE: 8; CYP2C19 inh: -1; CYP2C19 act: 1; CYP2C9 inh: 38

Results for COc1ccc2[nH]c(C(=O)O)c(NS(=O)(=O)c3ccc(Cl)s3)c2c1 ?
CYP2C9 activ: 0; Measles CPE: 10; CYP2C19 inh: 79*; CYP2C19 act: 0.2; CYP2C9 inh: 99*

How did O=[N+]([O-])c1cccc(/C=N/Nc2nc(C(Cl)(Cl)Cl)nc3ccccc23)c1 do in these assays?
Measles CPE: 4

How did O=C(CSc1nc2ccccc2c(=O)n1-c1ccc(OC(F)F)cc1)NCc1cccs1 do in these assays?
Measles CPE: 23

Results for CCC(C(=O)NC(C)CCc1ccccc1)n1nc(C)n2c(cc3occc32)c1=O (centres undefined) ?
CYP2C9 activ: 0.1; Measles CPE: 6; CYP2C19 inh: 71*; CYP2C19 act: 0.3; CYP2C9 inh: 87*

Results for C=CCOc1cccc(C2c3c(oc4ccccc4c3=O)C(=O)N2c2ccccn2)c1 (centres undefined) ?
CYP2C9 activ: 0.6; Measles CPE: 11; CYP2C19 inh: 38; CYP2C19 act: 0.6; CYP2C9 inh: 38

How did Cc1ccc(C23CC4CC(CC(NC(=O)NC(C)(C)CO)(C4)C2)C3)cc1 do in these assays?
CYP2C9 activ: 0.3; Measles CPE: 5; CYP2C19 inh: 73*; CYP2C19 act: 0.3; CYP2C9 inh: 75*

How did C/C(=N\OC(=O)c1cccc(C)c1)c1sc(-c2ccccc2)nc1C do in these assays?
CYP2C9 activ: 0.6; Measles CPE: 9; CYP2C19 inh: 52*; CYP2C19 act: 0.5; CYP2C9 inh: 40

Results for Cc1nnc2sc(-c3ccncc3)nn12 ?
CYP2C9 activ: 1; Measles CPE: 21; CYP2C19 inh: 13; CYP2C19 act: 0.9; CYP2C9 inh: -1

Results for CCN(CC)S(=O)(=O)c1ccc(C(=O)OC2CCCCC2CN(C)C)cc1 (centres undefined) ?
CYP2C9 activ: 0.5; Measles CPE: 12; CYP2C19 inh: 8; CYP2C19 act: 0.9; CYP2C9 inh: 50*
